The values below come from PubChem BioAssay AID1835 (Johns Hopkins Ion Channel Center, 2009).

Hit rate of the full screen: of about 2,400 compounds, about 750 (31%) were called active.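 How the source made its calls: active means median signal gain over dofetilide-blocked control wells reaching their mean plus 3 SD, so readout 1 at least 0; inactive means the rest.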 This is one part of the list.

Sequence of Voltage-gated inwardly rectifying potassium channel KCNH2 (Homo sapiens) (Q12809 whole entry, looked up): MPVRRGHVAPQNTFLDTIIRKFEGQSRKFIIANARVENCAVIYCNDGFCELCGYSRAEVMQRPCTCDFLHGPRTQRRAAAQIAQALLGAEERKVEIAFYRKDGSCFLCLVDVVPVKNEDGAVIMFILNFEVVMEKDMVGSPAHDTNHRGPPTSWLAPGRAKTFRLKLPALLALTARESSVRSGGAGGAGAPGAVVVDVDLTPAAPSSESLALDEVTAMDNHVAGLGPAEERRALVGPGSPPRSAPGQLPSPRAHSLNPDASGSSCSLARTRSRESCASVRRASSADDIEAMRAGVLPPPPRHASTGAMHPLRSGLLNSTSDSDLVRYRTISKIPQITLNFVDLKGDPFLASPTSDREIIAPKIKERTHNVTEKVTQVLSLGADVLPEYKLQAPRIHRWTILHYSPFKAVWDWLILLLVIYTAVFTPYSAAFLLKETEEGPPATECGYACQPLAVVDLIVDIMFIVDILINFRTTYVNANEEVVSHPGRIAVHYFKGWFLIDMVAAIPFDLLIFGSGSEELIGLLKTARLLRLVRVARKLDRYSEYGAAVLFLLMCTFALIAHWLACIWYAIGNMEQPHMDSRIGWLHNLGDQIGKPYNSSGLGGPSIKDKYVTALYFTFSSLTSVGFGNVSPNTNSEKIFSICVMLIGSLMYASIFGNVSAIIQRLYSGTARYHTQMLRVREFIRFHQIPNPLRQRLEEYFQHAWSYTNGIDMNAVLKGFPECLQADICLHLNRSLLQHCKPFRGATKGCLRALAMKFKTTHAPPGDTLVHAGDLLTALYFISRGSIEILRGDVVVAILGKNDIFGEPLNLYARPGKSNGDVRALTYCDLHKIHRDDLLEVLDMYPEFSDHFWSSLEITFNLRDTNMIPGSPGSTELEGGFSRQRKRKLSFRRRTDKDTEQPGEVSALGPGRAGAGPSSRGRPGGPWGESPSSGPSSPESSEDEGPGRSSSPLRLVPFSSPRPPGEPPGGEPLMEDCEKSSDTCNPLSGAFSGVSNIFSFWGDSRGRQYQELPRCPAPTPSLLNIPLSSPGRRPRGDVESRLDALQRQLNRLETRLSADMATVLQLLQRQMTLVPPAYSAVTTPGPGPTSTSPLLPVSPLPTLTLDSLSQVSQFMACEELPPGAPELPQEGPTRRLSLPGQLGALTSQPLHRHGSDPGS

The assay addresses Voltage-gated inwardly rectifying potassium channel KCNH2 (Homo sapiens) (UniProt Q12809). Put plainly: modulators restoring hERG flux under dofetilide – cell-based, thallium flux, duplicate retest, dofetilide IC70, confirmation (AID 1835). The conditions noted are these: hERG cell line, FluxOR thallium flux, dofetilide-blocked; at 10 µM; active compounds read high. For orientation: The hERG channel carries a current that helps repolarise heart muscle cells.
`CCc1ccccc1N(CC(=O)NC(C)c1ccccc1)S(C)(=O)=O` (stereo unspecified): the activity increase over dofetilide control, less the hit threshold was -15% (inactive).
As for `Cc1cc(SCC(=O)c2cccc([N+](=O)[O-])c2)nc(=O)[nH]1`, the activity increase over dofetilide control, less the hit threshold was -9% (inactive).
With `Cc1cc2ccccn2c1C(=S)NC(=O)c1ccccc1`, the activity increase over dofetilide control, less the hit threshold was 50% (active).
As for `O=C(NNC(=S)NC(=O)c1sc2ccccc2c1Cl)c1ccc(Cl)cc1`, the figure is 70% (active); as for `CN1C(=O)NC(c2cccc([N+](=O)[O-])c2)C2=C1CC(C)(C)CC2=O` (stereo unspecified), -14% (inactive).
In the case of `Nc1ccc(C(=O)OCC(=O)N2CCN(C(=O)c3ccco3)CC2)cc1[N+](=O)[O-]`, the activity increase over dofetilide control, less the hit threshold is -16% (inactive).
As for `CCOC(=O)Cc1csc(NC(=S)NC(=O)c2ccccc2Br)n1`, the figure is 22% (active).
As to `CCN(Cc1ccccc1)C(=S)NC(=O)c1ccccc1Br`, the activity increase over dofetilide control, less the hit threshold was 47% (active).
The same measure for `CCC(C)c1ccccc1NC(=S)NC(=O)c1ccco1` (stereo unspecified): 69% (active); for `S=c1[nH]c(-c2cccs2)cn1-c1ccccc1`: -5% (inactive); for `CCc1nnc(NS(=O)(=O)c2ccc(NC(=S)NC(=O)/C=C/c3ccc(OC)cc3)cc2)s1`: -4% (inactive).
As for `CC1=Nc2ccc(C)cc2/C1=C/c1c(N)n2c(S(=O)(=O)C(C)C)nsc2nc1=O`, the activity increase over dofetilide control, less the hit threshold is -5% (inactive).
The same measure for `O=c1c(-c2ccccc2)[n+]([O-])c2ccccc2n1O`: -10% (inactive); for `C=C(C)C1CC=C(C)/C(=N/NC(=O)CCC(=O)Nc2ccccc2Cl)C1` (stereo unspecified): -17% (inactive).
As for `O=C(NC(=S)NCCC1=CCCCC1)c1ccc(Br)o1`, the figure is 27% (active); as for `COc1ccc(C2N=C(c3ccccc3)C(C)(C)N2O)cc1` (stereo unspecified), -16% (inactive); as for `Cn1c(CNC(=O)CNC(=O)c2ccc(F)cc2)cc(=O)n(C)c1=O`, -15% (inactive).
Turning to `Cc1ccc(NC(=O)C(=O)NNC(=O)c2ccccc2C)cc1Cl`, the activity increase over dofetilide control, less the hit threshold is 54% (active).
For the molecule `Cn1cc([N+](=O)[O-])c(C(=O)N/N=C\c2c[nH]c3ccccc23)n1`, the activity increase over dofetilide control, less the hit threshold is -7% (inactive).
With `O=C(Nc1ccc(-c2csc(Nc3cccc(C(F)(F)F)c3)n2)cc1)c1ccccc1`, the activity increase over dofetilide control, less the hit threshold is -25% (inactive).
The same measure for `Cc1cc(Cl)c(S(=O)(=O)N2CCSCC2)cc1OCC(=O)NC1CCCCC1`: -8% (inactive).
Regarding `CC1CCC(N2CCN(C(=O)c3ccccc3F)CC2)CC1` (stereo unspecified), the activity increase over dofetilide control, less the hit threshold was -6% (inactive).
The same measure for `Cn1sc(NC(=O)c2cccc(Cl)c2)nc1=O`: -1% (inactive); for `O=c1cc(O)c2ccccc2n1Cc1ccccc1Cl`: -8% (inactive).
As for `COC(=O)c1ccc(C(=O)NC(=S)Nc2nc3c(s2)CC(C)CC3)cc1` (stereo unspecified), the figure is -10% (inactive); as for `COC(=O)c1cccc(/C=N/NC(N)=S)c1O`, -9% (inactive).
